# Rab9 prom act – qHTS Assay for Rab9 Promoter Activators. Huh7 Rab9 promoter-luciferase reporter, luminescence, 24 h. Potency, µM (series often up to 9.22 µM), for inactives: top-dose activation, negative = inhibition, actives largely listed as activators. 320,000 tested, 2.8% active. AID 485297, 2010; note: % of control where 0% means no effect; nearly all actives have a fitted effect of over 60% in size
#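 Cells were plated at 1500 per well in reduced-serum medium with 10% FBS and left 2 h. Compound in DMSO was then added for 24 h at 37 °C. Reporter signal was read by luminescence after 10 min with luciferase detection reagent.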
# ELG1 DNA repair – qHTS screen for small molecules that inhibit ELG1-dependent DNA repair in human embryonic kidney (HEK293T) cells expressing luciferase-tagged ELG1; HEK293T ELG1-luciferase reporter, luminescence, 16 h; DNA damage induced by 5-fluorouridine; Potency, µM (doses to about 46.1 µM), for the others: top-dose activity change, negative = inhibition, hits mostly inhibitors; 330,000 tested, 2.3% active; note: % is set by controls: 0 for no effect and ±100 for the full control effect; nearly all actives have a fitted effect of over 55% in size
#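 Reporter activity after DNA damage by 5-fluorouridine is monitored. Compound-treated cells incubate 16 hr at 37 °C, then ONE-Glo is added for 30 min before luminescence reading.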
# ELG1 genotoxic – qHTS screen for small molecules that induce genotoxicity in human embryonic kidney (HEK293T) cells expressing luciferase-tagged ELG1; HEK293T ELG1-luciferase reporter, luminescence, 16 h; Potency, µM (highest dose often 46 µM), for the others: at the top dose activity change, positive = activation, hits mostly activators; 330,000 tested, 1.3% active; AID 504466, 2011; note: % of control where 0% means no effect; nearly all actives have a fitted effect of over 60% in size
#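 Luminescence read-out: rising ELG1-luciferase signal, reflecting elevated ELG1 protein under genetic stress, flags genotoxic compounds. Cells were treated for 16 hr at 37 °C before ONE-Glo detection.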
# FLuc modulator – qHTS profiling assay for firefly luciferase inhibitor/activator using purifed enzyme and Km concentrations of substrates (counterscreen for miR-21 project). Luciferin 4-monooxygenase (Photinus pyralis), P08659. purified FLuc, Km substrates, luminescence inhibition. Potency, µM (titrated, usually from 57.5 µM), for the others: top-dose activity change, negative = inhibition, most hits filed as inhibitors. 360,000 tested, 6.9% active;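 note: plate controls were vehicle for no effect and reference inhibitor for full effect; nearly all actives have a fitted effect of over 55% in size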
# Target sequence (P08659 whole entry, looked up): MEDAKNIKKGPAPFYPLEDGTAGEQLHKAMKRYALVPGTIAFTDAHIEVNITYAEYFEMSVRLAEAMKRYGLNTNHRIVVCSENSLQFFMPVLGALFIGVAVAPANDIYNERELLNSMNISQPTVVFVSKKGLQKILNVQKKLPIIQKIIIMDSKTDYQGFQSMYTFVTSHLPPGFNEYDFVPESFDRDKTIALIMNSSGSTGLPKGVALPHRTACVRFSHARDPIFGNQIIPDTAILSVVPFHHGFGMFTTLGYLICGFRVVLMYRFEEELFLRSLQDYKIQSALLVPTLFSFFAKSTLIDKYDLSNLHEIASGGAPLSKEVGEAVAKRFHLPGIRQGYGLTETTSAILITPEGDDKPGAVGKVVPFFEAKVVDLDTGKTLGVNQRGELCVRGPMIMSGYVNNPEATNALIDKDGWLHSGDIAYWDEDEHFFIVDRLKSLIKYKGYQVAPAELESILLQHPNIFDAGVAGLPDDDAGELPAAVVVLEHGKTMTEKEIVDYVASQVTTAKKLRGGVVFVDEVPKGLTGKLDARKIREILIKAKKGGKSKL
#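 Purified P. pyralis luciferase (10nM final) with 10uM D-luciferin and 10uM ATP (Km levels) in 50mM Tris acetate pH 7.5, 10mM Mg acetate, 0.01% Tween-20, 0.05% BSA; qHTS 6-point titration, ~60 µM downward; luminescence read.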
# NPC1 promoter act – qHTS Assay for NPC1 Promoter Activators; Huh7 NPC1 promoter luciferase reporter, 24 h; Potency, µM (series often up to 9.22 µM), for the others: at the top dose activation, actives largely listed as activators; 320,000 tested, 2.4% active; note: % of control where 0% means no effect; nearly all actives have a fitted effect of over 60% in size
#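 In 1536-well qHTS, Huh7 cells harboring an NPC1 promoter–luciferase construct received compound for 24 h; activation was quantified by luminescence following luciferase reagent addition.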
# SMN2 splice up – qHTS Assay for Enhancers of SMN2 Splice Variant Expression. HEK293 SMN2-luciferase splicing reporter, luminescence, 30-36 h. Potency, µM (doses to about 46.1 µM), inactives show at the top dose activity change, positive = activation, hits mostly activators. 210,000 tested, 2.8% active; note: % of control where 0% means no effect; nearly all actives have a fitted effect of over 55% in size
#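 HEK293 cells carry an SMN2 […]–luciferase reporter in which exon 7 inclusion puts luciferase in frame. Cells were plated 10-12 h before compound addition, then incubated 30-36 h at 37C. ONE-Glo luminescence was read; sodium butyrate at 4.5 mM final served as control.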
# Active calls of the source: *; ? = inconclusive; · = no result given. This is a sample that favours compounds with a hit; in the whole collection about 9.2% have one here. Calls come from the whole dose curve; as a rule, active = well fitted curve in the direction sought with a large enough effect; inconclusive = small, poorly fitted or top-dose-only effect, or another doubt; inactive = no such curve, though single readings can be large; an effect the other way counts as inactive or inconclusive. Potency is the fitted concentration of half-maximal effect.
SMILES,Rab9 prom act,ELG1 DNA repair,ELG1 genotoxic,FLuc modulator,NPC1 promoter act,SMN2 splice up
O=C(CSc1nnc(NC(=O)c2ccco2)s1)Nc1ccc2c(c1)OCCO2,0.4%,0.0%,13.0%,13.5µM*,8.9%,6.0%
CCOc1ccc(C(=O)O/N=C(\N)c2ccccn2)cc1OCC,2.51µM*,?,?,12µM*,1.26µM*,·
O=c1[nH]c(Nc2nc3ccccc3o2)nc2c1CCCC2,0.316µM*,?,?,1.51µM*,0.316µM*,3.55µM*
CC1Cc2cc(S(=O)(=O)N3CCC(C(=O)N(C)Cc4ccco4)CC3)ccc2N1C(=O)C1CCC1 (centres undefined),-11.0%,?,-6.6%,-0.4%,-1.3%,·
O=C(NCC(=O)N1CCN(c2ccccn2)CC1)c1ccc(Br)o1,2.3%,15.1%,3.7%,-2.8%,1.5%,·
CCOC(=O)c1c(NC(=O)CN2CCOCC2)sc2c1CC(C)(C)OC2,-1.4%,8.2µM*,-7.8%,-0.1%,9.1%,-2.5%
COc1ccc(N2C(=O)CS(=O)(=O)C23C(=O)N(Cc2ccccc2F)c2ccccc23)cc1Cl (centres undefined),·,·,·,-1.7%,·,·
COc1cc(/C=N/n2nnnc2Nc2ccccc2)cc(OC)c1OC,-2.1%,23.1µM*,-1.6%,?,0.4%,14.0%
O=C(Cc1cccs1)N/N=C/C(Cl)=C/c1ccccc1,3.55µM*,?,?,-10.3%,?,?
Cc1nc(Nc2ccc(S(N)(=O)=O)cc2)sc1C(=O)Nc1ccccc1,-1.0%,7.1%,-4.3%,-0.8%,-5.0%,-5.9%
COc1ccc(Br)cc1CNC(=O)Cn1nc(C)n2c(cc3cc(F)ccc32)c1=O,·,·,·,4.3%,·,4.0%
Cc1ccc(OCC(=O)c2cc(C)n(C)c2C)c([N+](=O)[O-])n1,?,?,?,?,13.7%,?
c1ccc2c(Nc3nnc(-c4ccncc4)s3)cccc2c1,?,?,17.8%,5.36µM*,?,?
O=C1CCCC2=C1C(c1ccco1)Nc1ccc3ccccc3c12 (centres undefined),2.7%,-13.7%,1.2%,?,0.6%,-12.6%
COCCNC(=O)c1cnn2c1NC(c1ccco1)CC2C(F)(F)F (centres undefined),0.4%,1.4%,2.1%,-1.0%,-5.0%,10.8%
Cc1ccc(S(=O)(=O)/N=C(/NC(=S)Nc2ccccc2)c2ccccc2)cc1,2.82µM*,?,?,4.78µM*,3.55µM*,?
C/C(N)=C(/C#N)C(=O)CSc1nnc(-c2ccccc2Br)o1,0.398µM*,?,2.59µM*,0.849µM*,0.447µM*,2.82µM*
COc1ccc(OC)c(-c2cc(C(=O)N3CCN(c4ncccn4)CC3)c3ccccc3n2)c1,9.3%,13µM*,-7.6%,-2.0%,2.5%,-21.2%
COc1ccc(-n2nc(C(=O)N3CCN(c4ccc(F)cc4)CC3)c3ccccc3c2=O)c(OC)c1,0.8%,9.2µM*,-7.0%,6.2%,9.3%,-5.4%
Cc1ccc(CN(C)C(=O)c2cccc(S(=O)(=O)N3CCCC3)c2)o1,·,9.8%,3.3%,·,·,·
COc1cc(OC)cc(C(=O)N/N=C\c2ccoc2)c1,8.6%,1.3%,1.8%,-9.2%,-1.2%,·
O=C(O)CCC(=O)Nc1ccc(-c2nnc(-c3ccco3)o2)cc1,-8.5%,25.0%,2.8%,?,1.5%,1.3%
Cc1cccc(NC(=O)c2ccc(COc3ccccc3)o2)n1,27.0%,27.4%,27.3%,16.9µM*,16.3%,·
O=C(Nc1nc2cc3c(cc2s1)OCCO3)c1ccc([N+](=O)[O-])o1,1µM*,?,9.2µM*,1.2µM*,0.891µM*,·
CCOc1cccc2cc(-c3csc(NC(=O)CCC(=O)N4CCC(C)CC4)n3)c(=O)oc12,-0.1%,17.1%,15.9%,-1.6%,?,-21.3%
SMILES,Rab9 prom act,ELG1 DNA repair,ELG1 genotoxic,FLuc modulator,NPC1 promoter act,SMN2 splice up
CCOc1ccc(-c2nnc(-c3cccs3)o2)cc1,0.631µM*,?,?,0.675µM*,0.708µM*,2µM*
CCOC(=O)CSc1nc2sc3c(c2c(=O)n1Cc1ccccc1)CC(C)CC3 (centres undefined),·,·,·,-1.1%,·,-6.5%
COc1ccc2nc(NCCCO)[nH]c2c1,2.0%,14.6%,-1.8%,-2.7%,-0.2%,8.7%
Nc1c(-c2nc(-c3ccccc3)cs2)c2ccccn2c1C(=O)c1ccc2c(c1)OCO2,·,·,·,-8.6%,·,27.1%
c1cncc(-c2nnc3sc(-c4ccco4)nn23)c1,0.9%,4.7%,-3.3%,2.4%,-6.3%,-19.2%
O=C(CNc1ccccc1Cl)Nc1cc(S(=O)(=O)N2CCOCC2)ccc1Cl,-1.1%,?,-6.6%,0.6%,-0.1%,·
O=C1NC(=O)/C(=C/c2ccccn2)S1,17.0%,?,5.7%,?,-3.2%,·
Cc1ccc(/C(N)=N/OC(=O)c2ccc3c(c2)OCO3)cc1,2.82µM*,?,?,2.13µM*,3.16µM*,12.6µM*
Cc1cc(=O)n2nc(-c3ccccc3)sc2n1,2µM*,?,?,?,?,12.6µM*
Cc1ccc2nc(-c3ccc(Cl)s3)c(Nc3ccc4c(c3)OCCO4)n2c1,·,·,·,?,·,13.8%
COc1ccc(CNC(=O)Cc2c(C)c3ccc(O)cc3oc2=O)cc1,·,·,·,7.57µM*,·,-1.4%
CCOC(=O)C1CCCN(c2nc3c(S(=O)(=O)c4ccc(C)c(C)c4)nnn3c3ccc(Cl)cc23)C1 (centres undefined),·,·,·,-0.8%,·,-4.0%
CC(=O)Oc1ccc2c(=O)c(-c3nc4ccccc4s3)coc2c1,1.26µM*,?,?,1.07µM*,1.26µM*,12.6µM*
CC(=O)c1ccc(NC(=O)CSc2nccn2C)cc1,10.6%,?,12.8%,-7.6%,22.1%,·
Cc1cc(OCC(=O)Nc2cccc(S(=O)(=O)N3CCCCC3)c2)ccc1Cl,-1.6%,-13.1%,0.2%,6.75µM*,-2.4%,·
O=C(c1ccccc1)C1CCN(C(=O)c2c(F)cccc2F)CC1,-0.7%,-16.8%,·,-2.4%,-6.2%,·
CCOC(=O)c1[nH]c2ccc(C)cc2c1N,2.51µM*,?,?,5.36µM*,2.24µM*,11.2µM*
CC(=O)c1cccc(NC(=O)Nc2cccnc2)c1,-1.4%,3.66µM*,-10.4%,?,11.8%,-5.6%
Cc1ccc(-c2nnc(N(C)C(=O)c3cccnc3)s2)cc1,3.55µM*,?,16.8%,8.49µM*,3.16µM*,27.2%
COc1ccc2nc(NC(=O)Nc3ccccc3OC)sc2c1,0.631µM*,?,?,0.953µM*,?,·
